From PubChem BioAssay (NCI)
About 79,000 compounds went through this panel and 15% of them were active in at least one assay; those are over-represented in the sample as a whole. Rule as the data show it: active = growth inhibition above about 70%; inactive = the rest.

Legend:
[1] = NCI Yeast Anticancer Drug Screen. Data for the rad50 strain (AID 155);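 also: 0% = growth of vehicle-only cultures of the same strain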; details: S. cerevisiae rad50 strain growth inhibition; at 50.0 µM; active compounds read high
Method in brief: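 Genetically altered yeast (DNA repair pathway); compound treatment; growth inhibition vs vehicle ctrl.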

[2] = NCI Yeast Anticancer Drug Screen. Data for the mec2-1 strain (AID 157); details: S. cerevisiae mec2-1 strain, at 50.0 µM, active compounds read high
Method in brief: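 Mutant yeast (mec2-1) grown with compound; growth inhibition relative to vehicle control reported.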

[3] = NCI Yeast Anticancer Drug Screen. Data for the sgs1 mgt1 strain (AID 161);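 also: 0% = growth of cultures given vehicle only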; details: S. cerevisiae sgs1 mgt1 strain, at 50.0 µM, active compounds read high
Method in brief: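 Percent growth inhibition was derived by comparing compound-exposed mutant yeast with vehicle-exposed cultures. The strain carries alterations in DNA damage repair.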

[4] = NCI Yeast Anticancer Drug Screen. Data for the cln2 rad14 strain (AID 165);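 also: 0% = growth equal to vehicle treated cultures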; details: S. cerevisiae cln2 rad14 strain, at 50.0 µM, active compounds read high
Method in brief: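 Readout is yeast growth inhibition versus vehicle-treated controls, using a strain with cln2 and rad14 alterations exposed to compound.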

[5] = NCI Yeast Anticancer Drug Screen. Data for the bub3 strain (AID 167); details: S. cerevisiae bub3 mutant strain, at 50.0 µM, active compounds read high
Method in brief: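 Yeast carrying a defined mutation is treated with each compound, and growth is compared with that of vehicle-exposed cells to give inhibition.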

[6] = NCI Yeast Anticancer Drug Screen. Data for the mlh1 rad18 strain (AID 175); details: S. cerevisiae mlh1 rad18 strain growth inhibition; at 50.0 µM; active compounds read high
Method in brief: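 Genetically defined yeast (DNA repair-deficient) exposed to compounds; growth inhibition determined relative to vehicle.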

Measured: growth inhibition

CCC(=O)c1cc2c(cc1O)CC(C(=O)CC)c1ccccc1-2 (stereo unspecified)
inactive: [1] 13.3% | [2] 6.55% | [3] 17% | [4] -2.55% | [5] 11.2% | [6] 12.4%

NC1NC(=O)C(CCCOc2ccc([N+](=O)[O-])cc2)C(c2ccccc2)N1 (stereo unspecified)
inactive: [1] 3.55% | [2] -11.8% | [3] 6.6% | [4] 2.35% | [5] 21.8% | [6] 10.4%

CC(=O)OC1OC(COC(c2ccccc2)(c2ccccc2)c2ccccc2)C(OCc2ccccc2)C(OCc2ccccc2)C1OC(C)=O (stereo unspecified)
inactive: [1] -14.3% | [2] -18.1% | [3] -21.1% | [4] 13.3% | [5] 0.45% | [6] 1.65%

Cc1ccc(NC(=S)SCc2ccc(Cl)c(Cl)c2)cc1Br
inactive: [1] 29.3% | [2] -6.45% | [3] 10.2% | [4] 15% | [5] 0.3% | [6] 13.8%

N#Cc1ccc(-c2nc3ccc(Cl)cc3[nH]2)cc1
inactive: [1] -47.9% | [2] -31% | [3] -13.7% | [4] 6.7% | [5] -30.9% | [6] -21.9%

Cc1cccc(C)c1C
inactive: [1] 4.8% | [2] -5% | [3] 9.85% | [4] -3.05% | [5] -0.65% | [6] -15.1%

N#Cc1c(-c2ccccc2)c[nH]c1/N=C/N
inactive: [1] -17.6% | [2] -16.8% | [3] -9.75% | [4] -10.4% | [5] -10.2% | [6] -6.5%

O=C(CCn1[nH]c(=O)c(Cl)c(Cl)c1=O)NO
inactive: [1] -21.3% | [2] -14.1% | [3] -9.75% | [4] 3.35% | [5] -19.1% | [6] -13.9%

Cc1nc(Cl)c2cnccn12
inactive: [1] -4.2% | [2] -1.85% | [3] 7.8% | [4] -37.5% | [5] -1.25% | [6] 0.2%

COc1ccc2c(c1)C1(C)CCCC(C)(CN=C=O)C1CC2 (stereo unspecified)
inactive: [1] 3.55% | [2] 14.4% | [3] -4.75% | [4] 4.8% | [5] -11.9% | [6] -1.95%

CCN(CC)CCNc1ccc2ncn3c4ccc(OC)cc4c(=O)c1c23
inactive: [1] 4.35% | [2] -1.9% | [3] -34.9% | [4] 18.6% | [5] 20.9% | [6] 34.2%

Cc1cccc(C)c1NC(=O)C(=O)C(C#N)c1ccccc1Cl (stereo unspecified)
inactive: [1] -13.2% | [2] -47.7% | [3] -10.8% | [4] -1.1% | [5] 4.85% | [6] -11.5%

O=C1CCC(C(=O)Nc2ccc(Cl)c(Cl)c2)N1 (stereo unspecified)
inactive: [1] 1.75% | [2] 10.6% | [3] 8.5% | [4] -10.7% | [5] 1.1% | [6] -8.15%

CC1(C)CC(NC(=O)C(C)(C)Oc2ccc(Cl)cc2)CC(C)(C)N1
inactive: [1] 32.5% | [2] 6% | [3] 25.9% | [4] -12% | [5] 9.15% | [6] 25.8%

O=C(c1ccc(-c2ccccc2)cc1)N(C(=O)c1cc(N2CCOCC2)ccn1)c1ccc([N+](=O)[O-])cc1
inactive: [1] 43% | [2] 17.8% | [3] 45.8% | [4] 22.9% | [5] -5.6% | [6] 8.6%

COC(=O)C1C2C=CC(C2)N1[C@@H](C)c1ccccc1 (stereo partly specified)
inactive: [1] 8.55% | [2] -28.3% | [3] -40.1% | [4] -5.6% | [5] -28% | [6] -21.4%

CCOC(=O)/C=C/c1cccc(F)c1
inactive: [1] 19.2% | [2] -5.25% | [3] 7.85% | [4] 12% | [5] 12.2% | [6] 10.5%

CC(=O)NC1C(OCc2ccccc2)OC(CO)C(O)C1OCc1ccccc1 (stereo unspecified)
inactive: [1] 27.3% | [2] -18.2% | [3] 15.6% | [4] -24.1% | [5] -2.9% | [6] -11.8%

O=C(O)COc1ccc([N+](=O)[O-])cc1/C=C1/SC(=S)N(c2ccccc2)C1=O
inactive: [1] 14.7% | [2] 10.3% | [3] 18.9% | [4] 2.5% | [5] -1.6% | [6] 11.2%

COc1ccc(CSC(=S)Nc2ccc(C)c(Cl)c2)cc1
inactive: [1] 26% | [2] 18.2% | [3] 18.6% | [4] 10.1% | [5] -3.35% | [6] 17.2%

CC(C)CCCC(C)[C@H]1CCC2[C@@H]3CCC4Cc5nc6c(nc5C[C@]4(C)C3CC[C@@]21C)CC1CC[C@@H]2C(C[C@@H](O)[C@@]3(C)C2C[C@@H]2OC4(CCC(C)CO4)C(C)[C@@H]23)[C@@]1(C)C6 (stereo partly specified)
inactive: [1] -19.6% | [2] 1.65% | [3] -21.8% | [4] -15% | [5] -10.9% | [6] -8.65%

CSc1nc(-c2ccccc2)c(C(=O)NC(C)CN2CCCCC2)s1 (stereo unspecified)
inactive: [1] 13.5% | [2] 5.15% | [3] 7.45% | [4] 11% | [5] -3.2% | [6] 11.1%

NNC(=O)CC(N)C(N)=O (stereo unspecified)
inactive: [1] -4.1% | [2] 3.5% | [3] -3.25% | [4] 13.3% | [5] 27.4% | [6] 16.5%

CCOC(=O)/C=C\SCC(=O)OCC
inactive: [1] -8.95% | [2] -4.1% | [3] -6.3% | [4] -33.4% | [5] 4.1% | [6] -14.9%

COc1cc2c3c(c1OC)-c1[nH]c4ccccc4c1C1CCCN(CC2)C31 (stereo unspecified)
inactive: [1] -54.9% | [2] -19.9% | [3] -20.4% | [4] -29.9% | [5] -16.4% | [6] -11.7%

CC(C)(C)OC(=O)N(CCCCNC(=O)C(F)(F)F)CCCNC(=O)C(F)(F)F
inactive: [1] -26.4% | [2] -30.3% | [3] -26% | [4] 11.6% | [5] -29.8% | [6] -86%

COc1ccc(OCCO)cc1
inactive: [1] -10.4% | [2] -17.8% | [3] -6.85% | [4] -27.1% | [5] -22.1% | [6] -0.15%

O=C(O)Cc1cccc(C(=O)O)c1
inactive: [1] -1.55% | [2] -8% | [3] -7.3% | [4] 8.4% | [5] -0.45% | [6] -3.35%

O=C(Nn1c(=S)[nH][nH]c1=S)c1ccccc1
inactive: [1] 17.1% | [2] -4.05% | [3] -2.35% | [4] -12.2% | [5] -14.5% | [6] 21.4%

COC(=O)N1CCC(Sc2ccccc2)C2(CCSc3ccccc3)CCC=C12 (stereo unspecified)
inactive: [1] -2.2% | [2] -2.95% | [3] 5% | [4] -28.1% | [5] -27.6% | [6] -12.6%

O=NN(C(=O)NCCCl)c1[nH]c(=O)ncc1I
inactive: [1] -8.65% | [2] -9.7% | [3] -13.9% | [4] -25.2% | [5] 3.05% | [6] -6.1%

CC1(C)S[C@@H]2[C@H](NC(=O)C3(N)CCCCC3)C(=O)N2[C@H]1C(=O)O
inactive: [1] -11.8% | [2] -29.1% | [3] 7.85% | [4] -5.65% | [5] -59.6% | [6] -11.8%

CN1NC2(CCCCC2)ON=C1c1ccccc1
inactive: [1] 5.35% | [2] -5.5% | [3] 11.1% | [4] 7.9% | [5] -6.35% | [6] 10.7%

Clc1ccccc1/C=C(/c1ccccc1)c1ccccn1
inactive: [1] 37.5% | [2] 12.3% | [3] 23.3% | [4] -8.85% | [5] 29.9% | [6] 15.8%

CN(C)C(=O)Sc1nnc(C(C)(C)C)o1
inactive: [1] -4.35% | [2] -5.9% | [3] -7.3% | [4] -23.4% | [5] 1.7% | [6] 4.2%

c1ccc(-c2ccc[n+](C[n+]3cccc(-c4ccccn4)c3)c2)nc1
inactive: [1] 10.2% | [2] -10.5% | [3] -22.9% | [4] -8.5% | [5] -3.8% | [6] 33.1%

CS(C)=O.CS(C)=O.[Cl][Ru+2][Cl].[NH-]c1ccccc1[NH-]
inactive: [1] 38.6% | [2] 7.6% | [3] 34.4% | [4] 23.8% | [5] -1.9% | [6] 27.8%

NC1=CN(Cc2ccccc2)C2=N/C(=C\c3ccccc3)C(=O)N12
inactive: [1] -13.3% | [2] -5.8% | [3] 8.5% | [4] -16% | [5] 14.2% | [6] -33.7%

Cc1ccnc(C2=C(O)c3ccccc3C2=O)c1
inactive: [1] 20% | [2] 0.1% | [3] -9.75% | [4] 1.15% | [5] -2.8% | [6] 12.8%

CC12CCC(/C(=N/O)C1=O)C2(C)C (stereo unspecified)
inactive: [1] 2.15% | [2] -2.15% | [3] 1.1% | [4] -74.5% | [5] -1.8% | [6] 4.25%

CC12CC3CC/C(=N\O)C(C1)C3(N1CCOCC1)C/C2=N/O (stereo unspecified)
inactive: [1] -22.2% | [2] -16.7% | [3] -10.2% | [4] 0.3% | [5] -14.8% | [6] 8.8%
